Bioassay records as filed in PubChem BioAssay.
Wnt act – Wnt/beta-catenin pathway activators, primary screen, cell-based, plate reader, single point | 1.2% of 300,000 active | Wnt/beta-catenin reporter cell assay, activator | activation, % at 9.35 µM; in the data active means activation above about 30%, passing the limit was not always enough; inconclusive means no clear call, values can overlap the other calls;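 further: 0% = neutral control wells and 100% = positive control wells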
SMARCA2 activ – SMARCA2 (BRM) function activators, primary screen, cell-based, luminescence, high throughput; MG213 cells, MMTV-luciferase reporter, dexamethasone, overnight; activation, % at 9.1 µM; 1% of 370,000 active; in the data active means activation above about 7.8%;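 further: 0% = vehicle wells and 100% = reference activator wells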
HSF-1 act – HSF-1 activators, primary screen, NIH3T3-HGL cells, MG132 stress, luminescence, single point; NIH3T3-HGL HSF-1 luciferase reporter, 8 h; 100% = twice DMSO control signal; activation, % at 9 µM; 1.7% of 300,000 active; AID 504408, 2011;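 active means mean replicate activation of at least 50% with a set share of replicates each reaching 50%; inconclusive means only one of those two conditions met; inactive means mean below 50% and too few replicates reaching it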;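 further: 0% = median of the neutral control wells and 100% = twice that signal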
MITF TRPM1 HTS – activators of MITF-driven TRPM1 promoter reporter, primary screen, cell-based, SK-MEL-5, luciferase, single point; SK-MEL-5 TRPM1-promoter luciferase, 24 h; % of positive control, neutral wells = 0; activation, % at 12.5 µM; 0.75% of 300,000 active;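 active means mean activation of at least 80% with every replicate also reaching 80%; inconclusive means mean reaches 80% but some replicate falls short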;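 further: 0% = neutral control wells and 100% = parthenolide positive control wells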
HSF1 inh – HSF1 inhibitors in luciferase reporter cells, primary screen, cell-based, NIH3T3, luminescence. activity change, negative = inhibition, % at 7.5 µM (by protocol). 0.77% of 300,000 active. NIH3T3-HGL HSE-luciferase, MG132-induced, luminescence 8 h; active compounds read low;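 active means more than half of replicate wells show activity change below -50%, luminescence cut by over half; inconclusive means some wells, but at most half, below -50%; inactive means no replicate well below -50%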;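 further: luciferase reports HSF-1 transcriptional activity via heat shock element; 0% = median of DMSO wells and -100% = zero luminescence signal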
esBAF inh – Bmi1 luciferase reporter increase in mESCs, primary screen, esBAF inhibitor project, mouse ES cells, Bmi1 luciferase knock-in, single point | 24 h; 100% = twice the neutral-well signal | reporter increase, % at 12.5 µM | 2% of 350,000 active; in the data active means activation above about 40%; inconclusive means no clear call, values can overlap the other calls;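 further: 0% = median of the plate's neutral control wells and 100% = double that signal; a rise in the Bmi1 reporter signal indicates esBAF inhibition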
Starred values were filed as active, the others as inactive. Hits are enriched below; roughly 4.3% of the tested compounds scored in any of these assays.

`CCCN(Cc1cc2cc(OC)ccc2[nH]c1=O)C(=O)c1ccco1` gave Wnt act -3.0, SMARCA2 activ 0.3, HSF-1 act 22.3, MITF TRPM1 HTS 8.6, HSF1 inh 21.0 and esBAF inh -2.8.
`O=C(COC(=O)c1ccc(N2CCCC2=O)cc1)c1ccccc1` gave Wnt act 16.3, SMARCA2 activ 0.7, HSF-1 act 44.4, HSF1 inh 21.6 and esBAF inh 44.9*.
Nc1ccc(C(=O)OCc2nc3c(ccc4ccccc43)[nH]2)cc1 was read as Wnt act 13.0, SMARCA2 activ -1.4, HSF-1 act 36.6, MITF TRPM1 HTS 45.1, HSF1 inh 17.7 and esBAF inh 78.8*.
`Cc1ccc(NC(=O)c2ccccn2)c(Br)c1` gave Wnt act 36.7*, SMARCA2 activ 4.3, HSF-1 act 57.8*, MITF TRPM1 HTS 33.2 and HSF1 inh 30.4.
Screening Cc1cc2cc(CCNC(=O)C(=O)c3c[nH]c4ccccc34)c(=O)[nH]c2cc1C returned Wnt act -7.4, SMARCA2 activ -5.5, HSF-1 act -65.3, MITF TRPM1 HTS -13.7 and HSF1 inh -62.7*.
Screening CCOC(=O)CNc1c(-c2ccc(O)cc2)nc2ccc(Cl)cn12 returned SMARCA2 activ 2.2, HSF-1 act 72.4*, MITF TRPM1 HTS 25.0, HSF1 inh 61.8 and esBAF inh 17.5.
For Cn1cc(/C=C/C(=O)c2ccccc2)c2ccccc21 the results were Wnt act 14.3, SMARCA2 activ -1.2, HSF-1 act 62.2*, MITF TRPM1 HTS 9.2, HSF1 inh 22.6 and esBAF inh -39.5.
Screening CO[C@H]1CN(C)C(=O)c2cc(NS(C)(=O)=O)ccc2OC[C@H](C)N(Cc2cccnc2)C[C@H]1C returned esBAF inh 1.3.
For COc1ccccc1NC(=O)Nc1ccc(C(=O)N2CCCCC2)cc1 the results were Wnt act 15.1, SMARCA2 activ 7.6, HSF-1 act 21.7, MITF TRPM1 HTS 111.1*, HSF1 inh 10.7 and esBAF inh 36.8.
`Cc1noc(C)c1S(=O)(=O)N(C)C[C@@H]1Oc2ccc(NC(=O)Cc3ccccc3)cc2CC(=O)N([C@H](C)CO)C[C@H]1C` gave esBAF inh 6.7.
Screening CC(=O)c1ccc(OCc2cc(C(=O)N3CCC[C@H]3CO)no2)cc1 returned Wnt act 0.6, SMARCA2 activ -1.6, HSF-1 act -39.5, MITF TRPM1 HTS 0.9, HSF1 inh -21.2 and esBAF inh -1.6.
For Cc1ccc(Cc2c(-c3ccc(Br)cc3)nc3ccc(Br)cn23)cc1 the results were Wnt act 5.8, SMARCA2 activ -0.4 and esBAF inh 66.0*.
For O=C(N/N=C/C(Br)=C/c1ccccc1)C(O)c1ccccc1 (stereo not given) the results were Wnt act 11.1, SMARCA2 activ 5.7, HSF-1 act 61.4* and HSF1 inh 52.3.
CC(C)[C@H](NC(=O)Cc1ccccc1)C(=O)OCc1cc(=O)n2c(n1)sc1ccccc12 was read as Wnt act 1.8, SMARCA2 activ -1.9, HSF-1 act -78.4, MITF TRPM1 HTS -8.0 and HSF1 inh -72.3*.
Screening CCc1nnc(NC(=O)c2ccncc2)s1 returned SMARCA2 activ -2.4, HSF-1 act -0.2, MITF TRPM1 HTS -3.6, HSF1 inh -2.8 and esBAF inh 2.7.
O=C1C=C(c2ccc3c(c2)OCO3)C[C@@H](c2ccc3c(c2)OCO3)C1 was read as Wnt act -1.3, SMARCA2 activ 0.3, MITF TRPM1 HTS 21.0 and esBAF inh -1.5.
For COC(=O)c1ccc2c(c1O)C(=O)c1ccccc1C2=O the results were Wnt act 19.2, SMARCA2 activ 4.3, HSF-1 act 99.5*, MITF TRPM1 HTS -97.1, HSF1 inh 58.6 and esBAF inh 27.8.
`C=CCNC(=O)C1CC(=O)N(c2ccc(OCc3ccc(F)cc3)cc2)C1` (stereo not given) gave Wnt act 37.1*, SMARCA2 activ 4.6, HSF-1 act 17.5, MITF TRPM1 HTS 46.6, HSF1 inh 13.7 and esBAF inh inconclusive.
COc1cc(NC(=O)c2ccc(N3CCCC3=O)cc2)cc(OC)c1 was read as Wnt act -2.1, SMARCA2 activ -0.9, MITF TRPM1 HTS 61.7 and esBAF inh 59.0*.
For O=C(N/N=C/c1ccco1)c1cc(-c2ccc3ccccc3c2)n[nH]1 the results were SMARCA2 activ 3.7, HSF-1 act 11.1, MITF TRPM1 HTS 7.9, HSF1 inh 9.1 and esBAF inh 60.1*.
Screening CC(C)(C)OC(=O)N[C@@H](Cc1ccccc1)C(=O)NCC1CCC(C(=O)N[C@@H](CC(=O)O)C(=O)O)CC1 (stereo not given in full) returned Wnt act 2.4, SMARCA2 activ -0.2, HSF-1 act -70.6, MITF TRPM1 HTS 12.0, HSF1 inh -63.0* and esBAF inh 3.3.
COc1ccc(-c2nc3c4ccccc4ccn3c2CC2CCCCC2)cc1OC was read as Wnt act 5.9, SMARCA2 activ 1.7 and esBAF inh 1.4.
`O=C(C[C@@H]1CC[C@H]2[C@@H](COC[C@@H](O)CN2CC2CCOCC2)O1)NCC1CCCCC1` gave esBAF inh -2.6.
For O=[N+]([O-])c1nn(-c2ccc3c(c2)OCCO3)n(O)c1=NCc1ccc(F)cc1 the results were SMARCA2 activ 1.8, HSF-1 act 54.1*, MITF TRPM1 HTS -7.8 and HSF1 inh 22.7.
`O=C(Cc1ccncc1)NCC[C@@H]1CC[C@@H](NC(=O)C2CCC2)[C@H](CO)O1` gave esBAF inh -0.7.
For CCCN(C)C[C@@H]1Oc2ncc(Br)cc2C(=O)N([C@H](C)CO)C[C@H]1C the results were esBAF inh -1.3.
S=C(NCc1ccccc1)Nc1ccc(Oc2ccccc2)cc1 was read as Wnt act -0.6, SMARCA2 activ 0.4, HSF-1 act -2.6, HSF1 inh -13.9 and esBAF inh -2.4.
`C[C@H](NC(=O)C[C@H]1CC[C@H](NS(=O)(=O)c2cccc(F)c2)[C@@H](CO)O1)c1ccccc1` gave esBAF inh 0.4.
For COc1ccccc1CN1CC(C(=O)NCc2c(F)ccc(C)c2F)CCC1=O (stereo not given) the results were Wnt act 13.8, SMARCA2 activ -0.2, HSF-1 act 30.5, MITF TRPM1 HTS 79.7, HSF1 inh 24.1 and esBAF inh 50.8*.
Screening CCN(c1ccccc1)S(=O)(=O)c1ccc(Cl)c(NC(=O)CSc2nnc(C)s2)c1 returned Wnt act -0.3, SMARCA2 activ -2.8, HSF-1 act -72.5, MITF TRPM1 HTS -1.1, HSF1 inh -66.4* and esBAF inh -7.6.
